According to PubChem BioAssay (NCI):
The panel holds about 83,000 compounds, 20% with a hit somewhere; the sample as a whole holds those more often.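 Values shown are percent growth following 48 h exposure of cells in 96-well plates to a single concentration of compound; below 10 was considered active.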 Unmarked numbers belong to inactive results. Calls of active or inactive are those of the source.

What was measured:
Assay in all cases: NCI-60 one-dose screen, 48 h (100 = growth as untreated, 0 = no growth, -100 = all killed)
[1] = test system: DU-145 prostate; conditions: 10 µM
[2] = test system: K-562 leukemia; conditions: 10 µM
[3] = test system: MALME-3M melanoma; conditions: 10 µM
[4] = test system: MDA-MB-231 breast; conditions: 10 µM
[5] = test system: RXF 393 renal; conditions: 10 µM
[6] = test system: SF-268 CNS; conditions: 10 µM
[7] = test system: SF-295 CNS; conditions: 10 µM
[8] = test system: SF-539 CNS; conditions: 10 µM
[9] = test system: UACC-257 melanoma; conditions: 10 µM
[10] = test system: M14 melanoma; conditions: 10 µM
[11] = test system: HCT-15 colon; conditions: 10 µM
[12] = test system: HT29 colon; conditions: 10 µM
[13] = test system: SNB-75 CNS; conditions: 10 µM
[14] = test system: SNB-19 CNS; conditions: 10 µM
[15] = test system: U251 CNS; conditions: 10 µM
[16] = test system: PC-3 prostate; conditions: 10 µM
[17] = test system: SK-MEL-5 melanoma; conditions: 10 µM
[18] = test system: UACC-62 melanoma; conditions: 10 µM unless noted
[19] = test system: LOX IMVI melanoma; conditions: 10 µM
[20] = test system: SK-MEL-28 melanoma; conditions: 10 µM

Structure (SMILES) | growth [1] [%] | growth [2] [%] | growth [3] [%] | growth [4] [%] | growth [5] [%] | growth [6] [%] | growth [7] [%] | growth [8] [%] | growth [9] | growth [10] [%] | growth [11] [%] | growth [12] [%] | growth [13] [%] | growth [14] [%] | growth [15] [%] | growth [16] [%] | growth [17] [%] | growth [18] [%] | growth [19] [%] | growth [20]
CCCCN(CCCC)CCCO | 110 | 114 | 129 | 116 | 119 | 101 | 124 | 101 | 113% | 108 | 100 | 126 | 86.7 | 112 | 116 | 180 | 104 | 106 | 101 | 110%
Cc1c(O)cccc1O | 124 | 88.2 | 156 | 96.5 | 77.7 | 112 | 98.2 | 103 | 108% | 105 | 116 | 106 | 99.1 | 97.6 | 98.7 | 96.9 | 106 | 94.9 | 106 | 122%
Cc1ccc(O)c(C(=O)c2ccccc2)c1 | 112 | 122 | 130 | 90.6 | 110 | 101 | 106 | 101 | 96.4% | 95.8 | 104 | 104 | 96.6 | 92.2 | 105 | 101 | 105 | 96.6 | 99.3 | 110%
Cc1cccc([N+](=O)[O-])c1Cl | 105 | 119 | 109 | 113 | 103 | 101 | 104 | 105 | 105% | 106 | 99.6 | 112 | 95.2 | 106 | 102 | 102 | 98.8 | 105 | 101 | 107%
CC1SC(N)=NC1=O (stereo not given) | 117 | 112 | 108 | 112 | 120 | 110 | 102 | 106 | 110% | 103 | 114 | 128 | 103 | 109 | 113 | 106 | 113 | 100 | 104 | 112%
O=C1C=C(O)C(=O)C=C1O | 119 | 103 | 144 | 104 | 150 | 101 | 115 | 98.7 | 107% | 104 | 107 | 105 | 95.1 | 104 | 104 | 101 | 114 | 102 | 98.9 | 114%
c1cc[n+](C2c3ccccc3C([n+]3ccccc3)c3ccccc32)cc1 (stereo not given) | 91.7 | 72.9 | 53.1 | 70.6 | 61.6 | 23 | 52 | 27.9 | 80.1% | 96 | 103 | 73.4 | 17.9 | 26.7 | 21.5 | 58.4 | 27.6 | 67.3 | 76.1 | 61.6%
C=CCNC(=O)c1ccc(OC)cc1 | 124 | 105 | 117 | 104 | 111 | 126 | 115 | 100 | 97.6% | 100 | 108 | 129 | 117 | 92.1 | 101 | 104 | 103 | 99.1 | 111 | 144%
O=S(=O)(O)c1ccc(O)c2ccccc12 | 115 | 104 | 127 | 90.8 | 108 | 98.5 | 119 | 91.8 | 112% | 79.4 | 113 | 110 | 88.1 | 97.8 | 107 | 92 | 114 | 101 | 92.7 | 109%
COc1cc(C2NC(=O)C(C#N)=C(Nc3cccc(C)c3)S2)ccc1O (stereo not given) | 122 | 93.8 | 108 | 99.2 | 103 | 109 | 101 | 90.4 | -2.62% (active) | 101 | 111 | 107 | 89.6 | 102 | 103 | 97.6 | 101 | 97.8 | 99.1 | 103%
CC(O)COc1ccc(-c2ccccc2)cc1 (stereo not given) | 108 | 102 | 115 | 96.6 | 106 | 99.4 | 107 | 104 | 119% | 108 | 96.3 | 116 | 102 | 98.4 | 99.7 | 101 | 99.1 | 92.4 | 101 | 103%
Cc1ccc(Cl)cc1NC(=O)N(C)CCO | 131 | 98.5 | 134 | 118 | 112 | 126 | 121 | 91.9 | 110% | 107 | 110 | 133 | 126 | 101 | 102 | 96 | 101 | 109 | 107 | 145%
O=c1[nH]n(-c2ccccc2)c(=O)cc1Cl | 116 | 103 | 99.9 | 97.2 | 113 | 101 | 114 | 97.7 | 97.1% | 106 | 120 | 110 | 95.2 | 98.9 | 109 | 97.3 | 102 | 87.3 | 96 | 117%
NC(N)=Nc1cc2ccccc2c2ccccc12 | 84.9 | 62.3 | 76.2 | 80.1 | 78.8 | 82.6 | 55.9 | 89.1 | 1.37% (active) | 85 | 85.7 | 65.3 | 57 | 82.2 | 79.4 | 61.5 | 85.9 | 75 | 74.9 | 88.3%
CN1C(=O)CN2CCc3ccccc3C2c2cc(Cl)ccc21 (stereo not given) | 119 | 92.6 | 94.3 | 93.6 | 93.7 | 103 | 105 | 89.4 | 112% | 97.2 | 89.7 | 108 | 96.1 | 96.7 | 103 | 94.7 | 91.5 | 78.7 | 94.7 | -89.5% (active)
CCOC(=O)C1OC1c1ccccc1 (stereo not given) | 107 | 103 | 103 | 111 | 112 | 97.5 | 93.2 | 99.4 | 106% | 97.8 | 103 | 112 | 92 | 103 | 98.7 | 98.8 | 99.6 | 101 | 101 | 110%
NC(C(=O)O)C(O)c1ccco1 (stereo not given) | 115 | 105 | 98.6 | 117 | 105 | 116 | 108 | 110 | 102% | 105 | 99.1 | 120 | 106 | 114 | 102 | 96 | 104 | 113 | 103 | 107%
